# Measurements taken from PMC12701074.
# How the values were obtained:
# Histone H2B type 1-L = Histone H2B type 1-L (UniProt Q99880); assay: cross-linking mass spectrometry
# DNA topoisomerase 1 = DNA topoisomerase 1 (UniProt P11387); assay: cross-link between two proteins; cross-linking mass spectrometry
# [1] = biological target: Large ribosomal subunit protein eL36 (UniProt Q9Y3U8); assay: as above
# [2] = biological target: Probable ATP-dependent RNA helicase DDX5 (UniProt P17844); assay: as above
# [3] = biological target: Small ribosomal subunit protein uS17 (UniProt P62280); assay: as above
# Histone H2B type 1-B = Histone H2B type 1-B (UniProt P33778); assay: as above
# Histone H4 = Histone H4 (UniProt P62805); assay: as above
# [4] = biological target: Large ribosomal subunit protein eL24 (UniProt P83731); assay: as above
# [5] = biological target: Large ribosomal subunit protein uL18 (UniProt P46777); assay: as above
# [6] = biological target: Large ribosomal subunit protein uL2 (UniProt P62917); assay: as above
# [7] = biological target: Small ribosomal subunit protein uS12 (UniProt P62266); assay: as above
# [8] = biological target: Peptidyl-prolyl cis-trans isomerase A-like 4A (UniProt Q9Y536); assay: as above
# [9] = biological target: Small ribosomal subunit protein eS6 (UniProt P62753); assay: as above
# [10] = biological target: Small ribosomal subunit protein uS9 (UniProt P62249); assay: as above
# Peptidyl-prolyl cis-trans isomerase A-like 4A, sequence (Q9Y536 whole entry): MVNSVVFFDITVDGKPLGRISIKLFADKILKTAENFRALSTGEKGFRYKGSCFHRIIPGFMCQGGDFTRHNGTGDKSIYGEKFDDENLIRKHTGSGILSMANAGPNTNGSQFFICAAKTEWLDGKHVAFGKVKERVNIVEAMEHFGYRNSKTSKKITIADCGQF
# DNA topoisomerase 1, sequence (P11387 whole entry): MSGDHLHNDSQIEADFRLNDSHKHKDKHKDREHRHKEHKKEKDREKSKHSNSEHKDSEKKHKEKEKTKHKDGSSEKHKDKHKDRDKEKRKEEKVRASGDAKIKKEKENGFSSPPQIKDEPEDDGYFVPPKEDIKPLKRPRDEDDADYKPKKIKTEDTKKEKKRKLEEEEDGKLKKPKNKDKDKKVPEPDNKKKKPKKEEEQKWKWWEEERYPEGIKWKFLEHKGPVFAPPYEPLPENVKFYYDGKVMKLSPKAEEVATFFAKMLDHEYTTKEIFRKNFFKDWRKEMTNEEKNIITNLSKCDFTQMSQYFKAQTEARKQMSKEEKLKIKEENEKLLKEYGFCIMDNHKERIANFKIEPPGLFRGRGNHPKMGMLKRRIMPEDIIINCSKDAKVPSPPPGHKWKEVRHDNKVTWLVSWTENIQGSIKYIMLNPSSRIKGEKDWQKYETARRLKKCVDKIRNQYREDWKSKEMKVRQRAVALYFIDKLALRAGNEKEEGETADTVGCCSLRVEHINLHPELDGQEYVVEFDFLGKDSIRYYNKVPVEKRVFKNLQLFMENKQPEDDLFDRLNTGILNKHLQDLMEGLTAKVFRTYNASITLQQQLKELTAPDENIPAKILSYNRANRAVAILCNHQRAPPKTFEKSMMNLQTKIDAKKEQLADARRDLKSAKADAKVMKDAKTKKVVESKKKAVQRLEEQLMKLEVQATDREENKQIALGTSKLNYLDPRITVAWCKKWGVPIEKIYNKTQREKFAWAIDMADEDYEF
# Probable ATP-dependent RNA helicase DDX5, sequence (P17844 whole entry): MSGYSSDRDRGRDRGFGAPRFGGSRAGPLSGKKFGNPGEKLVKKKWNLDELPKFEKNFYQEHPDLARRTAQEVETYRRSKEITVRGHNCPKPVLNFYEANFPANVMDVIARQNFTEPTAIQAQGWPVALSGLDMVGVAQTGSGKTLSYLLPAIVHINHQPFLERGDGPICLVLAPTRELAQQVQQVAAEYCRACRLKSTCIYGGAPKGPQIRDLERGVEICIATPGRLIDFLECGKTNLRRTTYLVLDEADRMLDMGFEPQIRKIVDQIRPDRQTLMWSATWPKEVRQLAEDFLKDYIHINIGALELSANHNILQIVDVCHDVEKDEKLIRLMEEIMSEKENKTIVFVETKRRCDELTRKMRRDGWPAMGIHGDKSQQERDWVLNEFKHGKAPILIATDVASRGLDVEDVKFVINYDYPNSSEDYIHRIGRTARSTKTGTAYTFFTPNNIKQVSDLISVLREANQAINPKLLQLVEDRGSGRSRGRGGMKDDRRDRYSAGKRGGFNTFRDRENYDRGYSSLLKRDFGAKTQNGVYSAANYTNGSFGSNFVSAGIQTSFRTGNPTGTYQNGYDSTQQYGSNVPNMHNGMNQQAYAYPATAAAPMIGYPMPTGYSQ
substance,measurement,setting,value
"Actin, cytoplasmic 1, P60709",listed as a hit,Histone H2B type 1-L,yes
"Histone H1.4, P10412",listed as a hit,DNA topoisomerase 1,yes
same,listed as a hit,[1],yes
same,listed as a hit,[2],yes
same,listed as a hit,[3],yes
"Large ribosomal subunit protein eL33, P18077",listed as a hit,Histone H2B type 1-B,yes
"Large ribosomal subunit protein uL22, P18621",listed as a hit,Histone H2B type 1-B,yes
"Small ribosomal subunit protein uS5, P15880",listed as a hit,Histone H4,yes
"Small ribosomal subunit protein eS1, P61247",listed as a hit,Histone H4,yes
"Histone H4, P62805",listed as a hit,[4],yes
"Histone H2B type 1-B, P33778",listed as a hit,[5],yes
same,listed as a hit,[6],yes
same,listed as a hit,[7],yes
"Histone H2B type 1-C/E/F/G/I, P62807",listed as a hit,[8],yes
"Large ribosomal subunit protein uL4, P36578",listed as a hit,[9],yes
"Large ribosomal subunit protein eL27, P61353",listed as a hit,[10],yes
